IDE exosite FP – exo-site inhibitors of human insulin-degrading enzyme. P14735. purified IDE, FL-6b probe fluorescence polarization; stronger effect = lower value. z-score at 20 µM. 6.3% of 17,000 active;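 active = z-score of -3 or lower, meaning strong loss of probe binding signal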;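 note: His-tagged human IDE residues 42-1019 made in E. coli with 30 nM FL-6b probe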
An asterisk follows results filed as active; ! = not active in a repeat. The full list was thinned out, with hits kept by preference.

SMILES	IDE exosite FP
O=C(Nc1cccc(F)c1)N1CCCCN2[C@H](CO)[C@H](c3ccc(C#Cc4cccnc4)cc3)[C@@H]2C1	-1.6
C/C=C/c1ccc([C@@H]2[C@H](CO)N3C(=O)CN(C(=O)c4ccncc4)C[C@@H]23)cc1	0.7
Cc1ccc(S(=O)(=O)N[C@@H]2CC[C@H](CC(=O)NCc3ccncn3)O[C@@H]2CO)cc1	-0.94
COCCNC(=O)C[C@@H]1CC[C@@H]2[C@H](COC[C@@H](O)CN2C(=O)c2cc(Cl)cc(Cl)c2)O1	1.3
COc1cccc(-c2ccc([C@@H]3[C@H]4CN(C(=O)C5CCC5)CC(=O)N4[C@H]3CO)cc2)c1	-9.3*
CN(C)C(=O)c1cccc(-c2ccc([C@@H]3[C@@H](CO)N4C(=O)CN(C(=O)C5CCCCC5)C[C@@H]34)cc2)c1	2.8
C[C@H](CO)N1C[C@H](C)[C@@H](CN(C)C(=O)[C@@H](Cc2ccccc2)N(C)C)OCc2ccccc2-c2c(n(C)c3ccccc23)C1=O	-0.18
CCN(C[C@H]1N[C@H](CO)[C@H]1c1ccc(-c2ccccc2)cc1)C(=O)COC	0.86
OC[C@@H]1[C@@H](c2ccc(Br)cc2)[C@H]2CN(Cc3cncnc3)CCCCN12	0.52
O=C(C[C@H]1CC[C@H]2NC[C@H](O)COC[C@@H]2O1)NCCN1CCCCC1	1.1
COc1cccc(-c2ccc([C@H]3[C@@H](CO)N4C(=O)CN(C(=O)c5cccnc5)C[C@H]34)cc2)c1	-4.9*
Cc1ccccc1-c1ccc([C@@H]2[C@H](CO)N3CCCCN(C(=O)c4cccnc4)C[C@@H]23)cc1	-8.4*
OC[C@H]1[C@@H](c2ccc(-c3cccc(F)c3)cc2)[C@@H]2CN(Cc3cncnc3)CCCCN12	0.014
CC(C)NC(=O)N1CCCCN2[C@H](CO)[C@H](c3ccc(C#Cc4ccccc4F)cc3)[C@H]2C1	-4.5*
O=C1N[C@@H](Cc2ccccc2)COCc2cnnn2CC[C@@H]1Cc1ccc(-c2ccccc2)cc1	0.78
CN1C(=O)c2cc(NC(=O)Nc3ccc(Cl)cc3)ccc2OC[C@@H]2O[C@H](CC(=O)NCCN3CCCCC3)CC[C@H]21	-0.35
COc1cc(CN2CC3(CCN(C(=O)Nc4c(C)noc4C)CC3)c3c(n(C)c4cc(OC)ccc34)[C@@H]2CO)cc(OC)c1	-3.4*
O=C(CC1CC1)N1CC(=O)N2[C@H](CO)[C@@H](c3ccc(C#Cc4ccc(F)cc4)cc3)[C@H]2C1	0.27
O=C(NC1CCCC1)N1CCCCN2[C@@H](CO)[C@H](c3ccc(/C=C/c4ccccc4)cc3)[C@@H]2C1	-15*
C/C=C/c1ccc([C@H]2[C@@H](CO)N3C(=O)CN(Cc4ccc(C(=O)OC)cc4)C[C@H]23)cc1	2.7
COc1ccc(C#Cc2ccc([C@@H]3[C@H]4CN(C(=O)NC(C)C)CC(=O)N4[C@H]3CO)cc2)cc1	1
Cc1ccccc1-c1ccc(C2[C@@H]3CN(C(=O)Cc4ccncc4)C[C@H]2N3)cc1 (stereo partly specified)	-9*!
CCCC#Cc1ccc([C@H]2[C@@H](CO)N(C(=O)NC(C)C)[C@@H]2CNC(C)=O)cc1	-0.16
CN1CCCCN2[C@H](CO)[C@@H](c3ccc(/C=C/c4ccccc4)cc3)[C@H]2C1	-5.4*
COCC(=O)N1CC(=O)N2[C@@H](CO)[C@@H](c3ccc(C#Cc4cccc(OC)c4)cc3)[C@@H]2C1	-7*
SMILES	IDE exosite FP
C/C=C/c1ccc([C@H]2[C@@H](CO)N3CCCCN(C)C[C@H]23)cc1	0.65
O=C(c1ccc(F)cc1)N1CCCCN2[C@H](CO)[C@@H](c3ccc(/C=C/c4ccccc4)cc3)[C@@H]2C1	0.98
CCCNC(=O)N1CC(=O)N2[C@H](CO)[C@@H](c3ccc(-c4cccc(C)c4)cc3)[C@@H]2C1	-22*
CC(=O)N1CC(=O)N2[C@@H](CO)[C@H](c3ccc(C#Cc4cccnc4)cc3)[C@@H]2C1	1.7
COCC#Cc1ccc([C@@H]2[C@@H](CO)N3CCCCN(S(=O)(=O)c4ccccc4C)C[C@H]23)cc1	1.7
Cc1ccc(-c2ccc([C@@H]3[C@@H](CO)N4C(=O)CN(C(=O)CN5CCOCC5)C[C@H]34)cc2)cc1	-2.3
Cc1cccc(-c2ccc([C@H]3[C@@H](CO)N4CCCCN(C(=O)c5ccncc5)C[C@@H]34)cc2)c1	-1.7
COc1ccc(-c2ccc([C@@H]3[C@@H](C#N)N(C(=O)NC(C)C)[C@H]3CO)cc2)cc1	0.76
C/C=C/c1ccc([C@@H]2[C@@H](CO)N3CCCCN(C(=O)Nc4ccccc4F)C[C@@H]23)cc1	1.1
CN1C(=O)c2cc(NS(C)(=O)=O)ccc2OC[C@H]2O[C@H](CC(=O)N3CCOCC3)CC[C@H]21	-1
COc1cccc(C#Cc2ccc([C@H]3[C@H]4CN(C(=O)Cc5cccnc5)CC(=O)N4[C@H]3CO)cc2)c1	-4.1*
CCC(=O)N1CCCCN2[C@H](C1)[C@H](c1ccc(-c3cccnc3)cc1)[C@@H]2CO	2.5
COCC#Cc1ccc([C@@H]2[C@H](CO)N3C(=O)CN(C(=O)c4cccnc4)C[C@@H]23)cc1	2
COCC(=O)N1CCCCN2[C@H](CO)[C@@H](c3ccc(-c4cccc(C)c4)cc3)[C@@H]2C1	-5.3*
O=C(c1cccc(F)c1)N1CC(=O)N2[C@H](C1)[C@@H](c1ccc(-c3cccnc3)cc1)[C@@H]2CO	-2.7
COc1ccc(NC(=O)N2CCCCN3[C@H](CO)[C@@H](c4ccc(-c5ccccc5C)cc4)[C@H]3C2)cc1	-1.1
CCC(=O)N1CCCCN2[C@H](CO)[C@H](c3ccc(-c4ccc(F)cc4)cc3)[C@H]2C1	3.3
O=C(Nc1ccc2c(c1)OCO2)N1[C@@H]2CNC[C@H]1C2c1ccc(/C=C/c2ccccc2)cc1 (stereo partly specified)	-1.5
CCS(=O)(=O)N1CC2(CN(Cc3cccc(Cl)c3)[C@@H](CO)c3c2c2ccc(OC)cc2n3C)C1	-0.3
COc1cccc(-c2ccc([C@H]3[C@H](CO)N4C(=O)CN(C(=O)C5CCCCC5)C[C@@H]34)cc2)c1	-5.6*
C[C@H](NC(=O)C[C@@H]1C[C@H]2c3cc(NS(=O)(=O)c4ccc(F)cc4)ccc3O[C@H]2[C@@H](CO)O1)c1ccccc1	-1.8
CCCNC(=O)N1[C@H](CO)[C@@H](c2ccccc2)C12CN(C(=O)C1CCCCC1)C2	-0.12
O=C(NCC1CC1)[C@H]1[C@H](CO)[C@H]2Cn3c(ccc(-c4cccnc4)c3=O)[C@H]2N1Cc1cocn1	-0.58
CO[C@@H]1CN(C)C(=O)c2cc(NC(=O)NC(C)C)ccc2OC[C@@H](C)N(C(=O)CN(C)C)C[C@H]1C	0.95
O=C(c1ccncc1)N1CCCCN2[C@H](C1)[C@@H](c1ccc(-c3ccccc3)cc1)[C@@H]2CO	-0.18
SMILES	IDE exosite FP
CO[C@H](CN(C)S(=O)(=O)c1ccc(C)cc1)[C@H](C)CN(C(=O)Nc1ccccc1F)[C@H](C)CO	0.69
O=S(=O)(c1ccccc1)N1CCCCN2[C@H](CO)[C@H](c3ccc(-c4ccccc4F)cc3)[C@@H]2C1	0.92
O=C(c1cnccn1)N1CC(=O)N2[C@H](CO)[C@@H](c3ccc(C4=CCCCC4)cc3)[C@H]2C1	0.26
COc1ccc(-c2ccc([C@@H]3[C@H]4CN(C(=O)C5CCCC5)CC(=O)N4[C@H]3CO)cc2)cc1	-1.1
COc1cccc(C#Cc2ccc([C@H]3[C@@H](CO)N(C(=O)C4CCC4)[C@H]3C#N)cc2)c1	3.6
O=C(C1CCCCC1)N1CC(=O)N2[C@@H](CO)[C@H](c3ccc(C#Cc4cccc(F)c4)cc3)[C@@H]2C1	0.21
COc1cccc(NC(=O)Nc2ccc3c(c2)C(=O)N(C)C[C@@H](OC)[C@@H](C)CN(CC2CC2)[C@H](C)CO3)c1	-0.33
Cc1ccc(S(=O)(=O)Nc2ccc3c(c2)C(=O)N([C@H](C)CO)C[C@H](C)[C@H](CN(C)S(=O)(=O)c2cccs2)OCCCC[C@H](C)O3)cc1	2.1
